# Bioassay records deposited in PubChem by National Center for Advancing Translational Sciences (NCATS).
# Shiga toxin inh: A qHTS for Small Molecule Inhibitors of Shiga Toxin; Vero cells, Shiga toxin protein synthesis inhibition reporter; inhibition, % at 38.7 µM; 290,000 compounds, 9.2% hits; AID 2315, 2010; in the data active means inhibition mostly above about 28%, no sharp cut-off; inactive means mostly below about 43%; further: 0% is about no effect
# Cycloheximide cs: Cycloheximide Counterscreen for Small Molecule Inhibitors of Shiga Toxin; AID 2314, 2010; max response, %; cell reporter, cycloheximide protein synthesis inhibition counterscreen; 300,000 compounds, 12% hits; in the data active means max response mostly above about 13%, no sharp cut-off; inactive means mostly below about 14%; further: read at 38.3 µM for the half of the compounds with a filed dose; 0% is about no effect
# Pf growth 96h: Primary qHTS for delayed death inhibitors of the malarial parasite plastid, 96 hour incubation | P. falciparum luciferase reporter growth, 96 h | AID 504834, 2011 | 320,000 compounds, 6.9% hits | Potency, µM (doses to about 28.7 µM), for the others: top-dose activity change, negative = inhibition, usual class: inhibitors; further: potency means the concentration at half of the fitted maximal effect; on the % scale 0 is the no-effect control and ±100 the full control effect
#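 Two-generation exposure (96 h) targets delayed-death phenotype. Reporter parasites carrying integrated firefly luciferase, in red cells at 2% hematocrit and 0.05% parasitemia final, kept at 37 C, 5% CO2; luminescence loss indicates inhibition.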
# Pf growth 48h: Primary qHTS for delayed death inhibitors of the malarial parasite plastid, 48 hour incubation; P. falciparum luciferase growth in erythrocytes, 48 h; AID 504832, 2011; 310,000 compounds, 5.9% hits; Potency, µM (top dose mostly 28.7 µM), for the others: at the highest dose activity change, negative = inhibition, actives largely listed as inhibitors; further: potency means the concentration at half of the fitted maximal effect; on the % scale 0 is the no-effect control and ±100 the full control effect
#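 First compound was added to culture medium, then infected red cells at 0.1% parasitemia and 2% hematocrit (final). After incubation at 37 C under 5% CO2, luciferase detection reagent was dispensed and light output recorded.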
# The depositor's hits bear a star; ? = inconclusive; nt = no result shown; [ ] = another dose, or the depositor's remark. A selection: hits, their analogues and other compounds. The true share with any hit is near 21%. Unless noted, the call rests on the fitted dose curve; in most records, active means well fitted inhibition curve with a large enough effect; inconclusive means small, poorly fitted or top-dose-only effect, or another doubt; inactive means no such curve, though single readings can be large or run the other way.
SMILES,Shiga toxin inh,Cycloheximide cs,Pf growth 96h,Pf growth 48h
COC(=O)c1ccc(NC(=O)c2cccc(N3C(=O)CCC3=O)c2)cc1,nt,nt,3.1%,17.8%
CCCS(=O)(=O)n1nc(-c2ccc(C)cc2)cc1N,39.0,15.1,4.65µM*,nt
CC1CCC2C(=O)N(c3cccc(C(=O)Nc4ccccc4Cl)c3)C(=O)C2C1 (configuration not stated),24.5,1.0,11.7µM*,-14.5%
COc1cccc(NC(=O)CN(C)C(=O)c2ccc(-c3ccccc3Cl)o2)c1,6.9,11.0*,?,0.294µM*
CC1Cc2ccccc2N1C(=O)CO/N=C/c1ccc(OC(F)F)cc1 (configuration not stated),11.4,-3.3,-9.0%,0.0%
O=c1[nH]c2ccccc2nc1-c1ccccc1,50.1*,25.8*,55.1%,52.6%
Cn1c(=O)oc2cc(S(=O)(=O)CCC(=O)N3CCN(c4ccccc4F)CC3)ccc21,-8.5,-2.5,?,-18.1%
Cc1ccc(NC(=O)CCc2c(C)nn(-c3ccc(N4CCCCC4)nn3)c2C)cc1C,69.7*,43.2*,12.1%,13.1%
Cc1ccc2c(c1)c1cccc3c1n2CCN3CCC(N)=O,189.6*,34.2*,?,78.1%
CCCS(=O)(=O)n1nc(-c2ccc(OC)cc2OC)cc1N,15.4,4.4,?,17.2%
Cc1noc(C(=O)Nc2sc3c(c2C#N)CCC3)c1Cl,12.5,12.7,21.6%,nt
Cc1ccc(NC(=O)NCc2cccnc2)cc1Cl,38.5*,32.1*,-4.3%,17.6%
Cc1cccn2c(=O)c3cc(C(=O)NCC4CCCO4)c(=N)n(CC4CCCO4)c3nc12 (configuration not stated),-9.0,-5.4,-5.6%,-21.1%
CCC(C(=O)NC1CCCC1)N(Cc1ccco1)C(=O)Cn1nnc(-c2ccc(C)cc2)n1 (configuration not stated),8.1,2.8,9.28µM*,?
Cc1ccc(O)c(C(=O)c2cnc3c(c2)CN(C)C(=O)N3)c1,-9.4,1.5,nt,?
O=C(N/N=C/c1ccc(O)cc1)c1csc2c1CCCC2,57.1*,46.9*,18.8%,17.9%
C=CCn1c(=O)[nH]c2cc(C(=O)N3CCN(c4ccc(C(C)=O)cc4)CC3)ccc2c1=O,12.6,11.3,6.57µM*,nt
COc1cnc(-c2ccccn2)nc1Sc1cccc(Cl)c1,-3.5,1.3,1.47µM*,?
COc1ccc2c(c1OC)C(=O)N1N=C(c3ccc(Br)cc3)CC21 (configuration not stated),19.8,12.2,-98.5%,?
CCCCOc1ccc(CSC2=NCCN2)cc1[N+](=O)[O-],14.9,0.7,13.1µM*,?
COc1ccc(N(C)S(=O)(=O)c2cccc(C(=O)NC3CCCC3)c2)cc1,7.8,4.8,?,10.4µM*
CCOCc1nnc(NC(=O)c2cccc(OC)c2)s1,57.1*,25.3*,87.7%,33.6%
COc1ccccc1S(=O)(=O)Cc1ccc(C(=O)N2CCN(c3ccc(C)cc3)C(C)C2)o1 (configuration not stated),-4.5,-2.5,?,11.7µM*
CN(Cc1ccc(Br)cc1)CC(O)COc1cccc(Br)c1 (configuration not stated),-10.7,-13.0,-9.2%,-17.6%
CCCCNC(=O)[C@H]1C[C@H]1[C@@H](O)[C@H](CO)NC(=O)[C@H](Cc1ccccc1)NC(=O)OC(C)(C)C,-2.0,2.0,55.1%,-0.6%
SMILES,Shiga toxin inh,Cycloheximide cs,Pf growth 96h,Pf growth 48h
Cc1ccc(CNC(=O)c2csc3c2CCCCC3)cc1,11.8,-0.9,?,10.7%
Nc1c2c(=O)oc(-c3ccccc3)cc2nn1-c1ccccc1,114.9*,37.9*,147.7%,79.4%
O=C(CCCCl)NC(=S)Nc1ccc(N2CCOCC2)cc1,95.9*,33.8*,64.2%,127.7%
CCc1ccccc1S(=O)(=O)Cc1ccc(C(=O)N2CCN(c3ccccn3)CC2)o1,2.6,-1.9,9.28µM*,nt
COc1ccc2c(c1OC)C(=O)N1c3ccccc3N=C(c3ccc([N+](=O)[O-])cc3)CC21 (configuration not stated),8.4,3.7,-0.5%,2.62µM*
O=C(c1ccccc1)N1CCCCC(Sc2nnc3ccccn23)C1=O (configuration not stated),-11.5,-5.8,-4.7%[5.75 µM],-0.3%
COc1ccccc1OCC(=O)Nc1ccccn1,26.9,26.7*,32.2%,188.7%
CCCCCC[N+](C)(C)CC/C=C1/c2ccccc2Sc2ccc(Cl)cc21,-5.1,-1.5,2.08µM*,?
CCN1CCN(C(=O)C(NS(=O)(=O)c2ccc3nc(C)sc3c2)C(C)C)CC1 (configuration not stated),-5.8,-2.8,9.28µM*,nt
Cc1cc(C)c(S(=O)(=O)N2CCOC2CNC(=O)C(=O)NCc2ccncc2)c(C)c1 (configuration not stated),6.5,-0.7,0.2%,2.0%
O=C(c1cc(COc2ccc3c(c2)CCCC3)on1)N1CCCC1,50.6*,46.9*,3.9%,23.8%
O=C(COC(=O)COc1cccc(C(F)(F)F)c1)Nc1ccc(N2CCOCC2)cc1,nt,nt,29.0%,27.4%
CC(C)OP(=O)(OC(C)C)C(O)c1cccc([N+](=O)[O-])c1 (configuration not stated),-8.2,0.9,32.8%,?
CN(CC(=O)Nc1cccc(F)c1)C(=O)c1cn(-c2ccccc2)nc1-c1ccc(F)cc1,nt,nt,-43.0%,?
O=C(Nc1c(-c2ccccc2)nc2ccccn12)c1ccco1,4.5,11.5*,72.5%,38.6%
Oc1ccc(/C=N/Nc2ccc(C(F)(F)F)cn2)c(O)c1,56.1*,51.8*,-11.5%,?
O=C(Nc1nsc(-c2ccccc2)n1)c1cccs1,36.5*,25.0*,-20.9%,-45.5%
CC(C)CCN1CC(C(=O)NCCC2=CCCCC2)CC1=O (configuration not stated),65.8*,21.2*,-2.7%,-13.7%
CC(=O)Nc1c(-c2ccc(F)cc2)nc2ccccn12,31.8,-1.2,6.6%,nt
O=C(c1ccc(Cl)cc1)c1oc2ccccc2c1CS(=O)(=O)c1ccccc1,9.8,13.3,10.4µM*,-3.5%
CCc1ccc(OCC(=O)N(C)C)c(Br)c1,0.9,5.3,nt,-3.9%
C/C(=N/N=C1/NC(=O)CC(C(=O)Nc2ccccc2)S1)c1cccs1 (configuration not stated),-3.4,11.9,9.28µM*,10.4µM*
CC(=O)c1cc(C#N)c(SCc2ccccc2C#N)nc1C,-1.1,-0.8,1.2%,?
O=C(CCS(=O)(=O)c1ccccc1)OCc1ccc([N+](=O)[O-])cc1,-23.4,2.8,33.0%,18.1%
O=C(NN1CCOCC1)c1ccc(Cl)cc1[N+](=O)[O-],18.4,-0.6,?,4.6%
O=C(c1ccc2nc(Cc3cccc(Cl)c3)oc2c1)N1CCC(O)CC1,-4.1,-0.7,?,-26.0%
O=C(COc1ccc2ccccc2c1Br)N1CCCCC1,88.5*,62.4*,15.8%,87.6%
